Results: PubChem BioAssay (EPA / NIEHS)
The source made the active and inactive calls. How the source made its calls: active means hit-call score of the fitted dose curve at least 0.9, where 1 is the maximum; inactive means score below 0.9.

Tests used:
Conditions in all cases: mRNA level, 48 h; actives raise or lower the signal
[1] = read-out: Ezrin (EZR), EZR (gene 7430); assay: LTEA_HepaRG_EZR: Life Technologies and Expression Analysis (LTEA) Assay for Ezrin (EZR) using HepaRG (AID 2283491)
In short: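 Differentiated human HepaRG cells, 48 h after plating, were exposed in serum-free induction medium for 48 hours to eight half-log concentrations up to 100 uM in 0.5% DMSO. EZR mRNA was measured by TaqMan qRT-PCR, normalized to ACTB, GAPDH and POLR2A, and fitted bidirectionally against DMSO.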

[2] = read-out: Cytochrome P450 3A7 (Homo sapiens) (UniProt P24462); assay: LTEA_HepaRG_CYP3A7: Life Technologies and Expression Analysis (LTEA) Assay for CYP3A7 using HepaRG (AID 2283492)
In short: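 Cells were thawed, plated, cultured 48 h, then treated for a further 48 h with chemicals (eight-point half-log series from 100 uM, 0.5% DMSO). RNA was isolated and CYP3A7 expression quantified by qRT-PCR normalised to ACTB, GAPDH and POLR2A.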

CYP3A5 (gene 1577) = assay: LTEA_HepaRG_CYP3A5: Life Technologies and Expression Analysis (LTEA) Assay for CYP3A5 using HepaRG (AID 2283493)
In short: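 mRNA levels were quantified by qRT-PCR on Fluidigm arrays and normalized to three housekeeping genes. Differentiated HepaRG cells received 48 h exposure (top 100 uM, half-log steps, 0.5% DMSO vehicle, duplicate); bidirectional fitting versus DMSO.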

[3] = read-out: Fatty Acid-Binding Protein 1 (FABP1), FABP1 (gene 2168); assay: LTEA_HepaRG_FABP1: Life Technologies and Expression Analysis (LTEA) Assay for Fatty Acid-Binding Protein 1 (FABP1) using HepaRG (AID 2283494)
In short: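 FABP1 expression by TaqMan qRT-PCR, normalised to three housekeeping genes, in HepaRG cells after 48 h chemical treatment. Eight-point half-log series topping at 100 uM in 0.5% DMSO, duplicates; gain or loss fitted relative to vehicle.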

[4] = read-out: Cytochrome P450 4A22 (Homo sapiens) (UniProt Q5TCH4); assay: LTEA_HepaRG_CYP4A22: Life Technologies and Expression Analysis (LTEA) Assay for Cytochrome P450 4A22 (CYP4A22) using HepaRG (AID 2283495)
In short: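 Cryopreserved HepaRG cells, plated and cultured 48 h, then switched to serum-free induction medium and treated 48 h (duplicates, up to 100 uM, half-log steps, 0.5% DMSO). Expression change of CYP4A22 was fitted bidirectionally against vehicle.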

[5] = read-out: Cytochrome P450 7A1 (Homo sapiens) (UniProt P22680); assay: LTEA_HepaRG_CYP7A1: Life Technologies and Expression Analysis (LTEA) Assay for Cytochrome P450 7A1 (CYP7A1) using HepaRG (AID 2283496)
In short: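 HepaRG, 48 h exposure, 8-pt half-log series from 100 uM, 0.5% DMSO vehicle, duplicates. Readout: TaqMan qRT-PCR mRNA vs three housekeeping genes; bidirectional curve fit against DMSO baseline.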

[6] = read-out: Glutathione S-Transferase (GSTA2), GSTA2 (gene 2939); assay: LTEA_HepaRG_GSTA2: Life Technologies and Expression Analysis (LTEA) Assay for Glutathione S-Transferase (GSTA2) using HepaRG (AID 2283497)
In short: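 GSTA2 transcript levels came from Fluidigm TaqMan qRT-PCR normalized to three housekeeping genes, fitted in both directions against DMSO. HepaRG cultures received chemicals for 48 h in serum-free induction medium (0.5% DMSO), 8 half-log concentrations up to 100 uM, duplicate.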

[7] = read-out: Glutamate-cysteine ligase catalytic (GCLC), GCLC (gene 2729); assay: LTEA_HepaRG_GCLC: Life Technologies and Expression Analysis (LTEA) Assay for Glutamate-cysteine ligase catalytic (GCLC) using HepaRG (AID 2283498)
In short: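 Expression by TaqMan qRT-PCR, normalized to three housekeeping genes (ACTB, GAPDH, POLR2A), with up- or down-regulation fitted against DMSO. HepaRG cells dosed in duplicate for 48 h with 8 half-log concentrations up to 100 uM, vehicle 0.5% DMSO.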

[8] = read-out: growth arrest and DNA damage 45 (GADD45G), GADD45G (gene 10912); assay: LTEA_HepaRG_GADD45G: Life Technologies and Expression Analysis (LTEA) Assay for growth arrest and DNA damage 45 (GADD45G) using HepaRG (AID 2283499)
In short: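 Human hepatic HepaRG line treated 48 h with chemicals (eight concentrations, half-log steps from 100 uM); transcript induction or repression of GADD45G scored by qRT-PCR versus DMSO vehicle.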

[9] = read-out: Glutamate-cysteine ligase regulatory (GCLM), GCLM (gene 2730); assay: LTEA_HepaRG_GCLM: Life Technologies and Expression Analysis (LTEA) Assay for Glutamate-cysteine ligase regulatory (GCLM) using HepaRG (AID 2283500)
In short: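 GCLM expression quantified by qRT-PCR, normalized to three housekeeping genes, after 48 h chemical treatment of HepaRG cells in duplicate at 8 concentrations (top 100 uM, half-log steps, 0.5% DMSO). Changes fitted both directions against vehicle.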

[10] = read-out: Glutathione S-transferase M3 (GSTM3), GSTM3 (gene 2947); assay: LTEA_HepaRG_GSTM3: Life Technologies and Expression Analysis (LTEA) Assay for Glutathione S-transferase M3 (GSTM3) using HepaRG (AID 2283501)
In short: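 Changes in GSTM3 expression, an oxidative-stress marker, were scored by bidirectional curve fitting against 0.5% DMSO vehicle. Human HepaRG cultures received chemicals for 48 h in duplicate, highest concentration 100 uM with half-log dilutions.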

[11] = read-out: Heat shock 70 kDa protein 1 (HSPA1A), gene 3303; assay: LTEA_HepaRG_HSPA1A: Life Technologies and Expression Analysis (LTEA) Assay for Heat shock 70 kDa protein 1 (HSPA1A) using HepaRG (AID 2283502)
In short: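 HSPA1A expression measured by qRT-PCR with ACTB/GAPDH/POLR2A normalization; curves fitted in both directions relative to DMSO vehicle. Exposure: 48 h in HepaRG cells, duplicate 8-point half-log series from 100 uM, 0.5% DMSO, serum-free induction medium.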

[12] = read-out: Hypoxia-inducible factor 1-alpha (Homo sapiens) (UniProt Q16665); assay: LTEA_HepaRG_HIF1A: Life Technologies and Expression Analysis (LTEA) Assay for Hypoxia-inducible factor 1 (HIF1A) Trancription factor using HepaRG (AID 2283503)
In short: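 HIF1A transcript level read by qRT-PCR (ACTB, GAPDH, POLR2A normalization) after 48 h chemical exposure of HepaRG cultures. Eight half-log concentrations, top 100 uM, 0.5% DMSO vehicle, duplicates; bidirectional curve fit against DMSO baseline.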

[13] = read-out: 3-Hydroxy-3-Methylglutaryl-CoA Synthase 2 (HMGCS2), HMGCS2 (gene 3158); assay: LTEA_HepaRG_HMGCS2: Life Technologies and Expression Analysis (LTEA) Assay for 3-Hydroxy-3-Methylglutaryl-CoA Synthase 2 (HMGCS2) using HepaRG (AID 2283504)
In short: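 Expression of HMGCS2 in human HepaRG liver cells is measured by qRT-PCR 48 h after dosing (highest 100 uM, half-log series, 0.5% DMSO). Values come from bidirectional concentration-response fitting with DMSO as baseline.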

HGF (gene 3082) = assay: LTEA_HepaRG_HGF: Life Technologies and Expression Analysis (LTEA) Assay for Hepatocyte Growth Facto (HGF) using HepaRG (AID 2283505)
In short: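 Gain or loss of HGF mRNA in human HepaRG liver cells after 48 h chemical exposure; eight concentrations up to 100 uM with 0.5% DMSO vehicle, quantified by TaqMan qRT-PCR.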

[14] = read-out: Insulin Like Growth Factor 1 (IGF1), IGF1 (gene 3479); assay: LTEA_HepaRG_IGF1: Life Technologies and Expression Analysis (LTEA) Assay for Insulin Like Growth Factor 1 (IGF1) using HepaRG (AID 2283506)
In short: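 Expression measured by TaqMan qRT-PCR on a Fluidigm array, with three housekeeping genes for normalisation, after 48 h treatment of HepaRG cells. Top concentration 100 uM with half-log steps, 0.5% DMSO vehicle, bidirectional fit.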

[15] = read-out: Intercellular Adhesion Molecule 1 (ICAM1), ICAM1 (gene 3383); assay: LTEA_HepaRG_ICAM1: Life Technologies and Expression Analysis (LTEA) Assay for Intercellular Adhesion Molecule 1 (ICAM1) using HepaRG (AID 2283507)
In short: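 Gain or loss of transcript in HepaRG hepatic cells is quantified by qRT-PCR after 48 h chemical exposure (up to 100 uM, half-log steps), with DMSO as baseline.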

[16] = read-out: Insulin-like growth factor-binding protein 1 (IGFBP1), IGFBP1 (gene 3484); assay: LTEA_HepaRG_IGFBP1: Life Technologies and Expression Analysis (LTEA) Assay for Insulin-like growth factor-binding protein 1 (IGFBP1) using HepaRG (AID 2283508)
In short: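 mRNA induction or loss was quantified by qRT-PCR after 48 h chemical exposure of human HepaRG cells, with 0.5% DMSO as vehicle and baseline. Concentration-response over eight points up to 100 uM.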

[17] = read-out: Interleukin 6 (IL6), IL6 (gene 3569); assay: LTEA_HepaRG_IL6: Life Technologies and Expression Analysis (LTEA) Assay for Interleukin 6 (IL6) using HepaRG (AID 2283509)
In short: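 Transcript levels, normalized to three housekeeping genes, were quantified by qRT-PCR after 48 h chemical treatment of HepaRG cells. Eight-point half-log series from 100 uM in 0.5% DMSO, duplicates. Fitted both directions against DMSO baseline.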

[18] = read-out: Interleukin 6 Receptor (IL6R), IL6R (gene 3570); assay: LTEA_HepaRG_IL6R: Life Technologies and Expression Analysis (LTEA) Assay for Interleukin 6 Receptor (IL6R) using HepaRG (AID 2283510)
In short: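 IL6R transcript level by qRT-PCR after 48 h chemical exposure (8-point, half-log, max 100 uM, 0.5% DMSO vehicle) of HepaRG cells in serum-free induction medium. Normalized to three housekeeping genes; curves fitted in both directions relative to DMSO.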

Measured: outcome

Sequence of Hypoxia-inducible factor 1-alpha (Homo sapiens) (Q16665 whole entry, looked up): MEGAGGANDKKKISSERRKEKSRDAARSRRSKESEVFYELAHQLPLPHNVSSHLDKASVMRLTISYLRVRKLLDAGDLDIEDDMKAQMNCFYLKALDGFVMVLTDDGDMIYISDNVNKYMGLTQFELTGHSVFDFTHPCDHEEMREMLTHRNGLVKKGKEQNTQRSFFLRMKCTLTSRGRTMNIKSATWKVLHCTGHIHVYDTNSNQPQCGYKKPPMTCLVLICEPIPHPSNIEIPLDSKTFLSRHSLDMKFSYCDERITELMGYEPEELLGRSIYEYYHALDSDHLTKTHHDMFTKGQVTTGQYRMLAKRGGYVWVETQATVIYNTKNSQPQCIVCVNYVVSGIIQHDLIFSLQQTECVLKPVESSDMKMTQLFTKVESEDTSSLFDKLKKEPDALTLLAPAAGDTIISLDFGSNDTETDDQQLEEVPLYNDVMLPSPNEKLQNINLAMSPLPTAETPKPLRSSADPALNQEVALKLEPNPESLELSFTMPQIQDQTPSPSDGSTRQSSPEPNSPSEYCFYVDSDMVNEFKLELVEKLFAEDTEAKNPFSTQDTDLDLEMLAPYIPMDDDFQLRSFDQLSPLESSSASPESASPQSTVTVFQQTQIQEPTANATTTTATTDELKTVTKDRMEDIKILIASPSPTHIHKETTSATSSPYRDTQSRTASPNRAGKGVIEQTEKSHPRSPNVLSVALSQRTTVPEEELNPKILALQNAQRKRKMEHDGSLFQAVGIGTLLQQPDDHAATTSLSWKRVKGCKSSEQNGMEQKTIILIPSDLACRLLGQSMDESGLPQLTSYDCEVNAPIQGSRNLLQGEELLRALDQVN
Sequence of Cytochrome P450 3A7 (Homo sapiens) (P24462 whole entry, looked up): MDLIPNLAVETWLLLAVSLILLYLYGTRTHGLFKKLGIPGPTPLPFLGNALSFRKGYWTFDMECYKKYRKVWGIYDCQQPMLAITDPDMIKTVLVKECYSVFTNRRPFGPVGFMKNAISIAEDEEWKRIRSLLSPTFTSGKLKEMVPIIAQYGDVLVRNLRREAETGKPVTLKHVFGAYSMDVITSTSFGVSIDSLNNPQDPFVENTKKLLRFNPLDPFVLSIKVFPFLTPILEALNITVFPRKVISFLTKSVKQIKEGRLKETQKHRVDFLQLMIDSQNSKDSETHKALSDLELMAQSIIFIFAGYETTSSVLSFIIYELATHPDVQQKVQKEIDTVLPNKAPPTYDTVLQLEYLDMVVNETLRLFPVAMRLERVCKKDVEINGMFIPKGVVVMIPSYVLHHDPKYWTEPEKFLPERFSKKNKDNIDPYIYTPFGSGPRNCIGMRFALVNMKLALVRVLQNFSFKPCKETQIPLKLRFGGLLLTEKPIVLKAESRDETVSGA

O=C(O)c1ccc([N+](=O)[O-])cc1
inactive: all assays above
